Consider 28 compounds from PubChem BioAssay (EPA / NIEHS).

Inconclusive results are not listed. The source made the active and inactive calls. The calls were made as follows: active = hit-call score of the fitted dose curve at least 0.9, where 1 is the maximum; inconclusive = response in the unintended direction; inactive = score below 0.9.

A short description of assay [1]: TOX21_p53_BLA_p2_viability: Viability Assessment in the Tox21 HCT-116 p53 Agonism Beta-lactamase Assay, Phase 2 (AID 2283591).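 Also: actives lower the ATP signal meaning cytotoxicity.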 Put shortly:
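HCT-116 p53-bla cells (4000/well) rested 5 h at 37C, then received compounds in DMSO (217-fold dilution) for 16 h at 37C, 5% CO2. After the CCF4 read, CellTiter-Glo was added; ATP luminescence was read after 30 min at room temperature.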

Assay [2] deals with Cellular tumor antigen p53 (Homo sapiens) (UniProt P04637). Briefly: TOX21_p53_BLA_p2_ratio: Tox21 HCT-116 p53 Agonism Beta-lactamase Assay, Ratio, Phase 2 (AID 2283592). Put shortly:
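Readout: blue/green (460/530 nm) FRET emission ratio after 2 h CCF4-AM loading at room temperature, excitation 405 nm. HCT116 p53 bla cells, 16 h compound exposure at 37C, 5% CO2; agonist direction fitted against DMSO baseline.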

The nature of assay [3]: TOX21_p53_BLA_p3_viability: Viability Assessment in the Tox21 HCT-116 p53 Agonism Beta-lactamase Assay, Phase 3 (AID 2283593).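 Also: cells exposed to compound for 16 h before reading.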 Put shortly:
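HCT-116 cells (4000/well) rested 5 h at 37C, then got DMSO compounds by pin tool (217-fold dilution) for 16 h at 37C, 5% CO2. After the bla read, CellTiter-Glo was added and luminescence read at 30 min, room temperature.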

Assay [4] is described as follows: TOX21_p53_BLA_p4_viability: Viability Assessment in the Tox21 HCT-116 p53 Agonism Beta-lactamase Assay, Phase 4 (AID 2283597).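 Also: hits lower the luminescence signal meaning cytotoxicity.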 Put shortly:
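ATP content by CellTiter-Glo luminescence, 30 min RT, read after the beta-lactamase ratio step. Cells: HCT116, 4000/well, compound added after 5 h, exposure 16 h at 37C. Signal loss = reduced viability.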

Assay [5] concerns the target Cellular tumor antigen p53 (Homo sapiens) (UniProt P04637). Briefly: TOX21_p53_BLA_p5_ratio: Tox21 HCT-116 p53 Agonism Beta-lactamase Assay, Ratio, Phase 5 (AID 2283599). Put shortly: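 HCT-116 cells carrying a p53-inducible beta-lactamase reporter were seeded at 4000 cells/well and dosed after 5 h with compound in DMSO (217-fold dilution). After 16 h at 37C, CCF4-AM substrate was added for 2 h, and the 460/530 nm emission ratio was scored as gain-of-signal versus DMSO.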

The nature of assay [6]: TOX21_p53_BLA_p5_viability: Viability Assessment in the Tox21 HCT-116 p53 Agonism Beta-lactamase Assay, Phase 5 (AID 2283600). In a few lines: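 ATP luminescence (CellTiter-Glo, 30 min, RT) served as the viability read-out, with loss of signal indicating cytotoxicity. Compounds in DMSO were pinned at a 217-fold dilution onto 4000 cells/well and incubated 16 h, 37C.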
Assay [7] deals with Cellular tumor antigen p53 (Homo sapiens) (UniProt P04637). Briefly: TOX21_p53_BLA_p4_ratio: Tox21 HCT-116 p53 Agonism Beta-lactamase Assay, Ratio, Phase 4 (AID 2283601). Put shortly: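 HCT116 cells carrying an inducible beta-lactamase reporter were plated at 4000 cells/well, rested 5 h, then exposed to compounds in DMSO (217-fold dilution) for 16 h at 37C. CCF4-AM substrate was loaded 2 h at room temperature; 460/530 nm emission ratio scored gain-of-signal versus DMSO.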
Sequence of Cellular tumor antigen p53 (Homo sapiens) (P04637 whole entry, looked up): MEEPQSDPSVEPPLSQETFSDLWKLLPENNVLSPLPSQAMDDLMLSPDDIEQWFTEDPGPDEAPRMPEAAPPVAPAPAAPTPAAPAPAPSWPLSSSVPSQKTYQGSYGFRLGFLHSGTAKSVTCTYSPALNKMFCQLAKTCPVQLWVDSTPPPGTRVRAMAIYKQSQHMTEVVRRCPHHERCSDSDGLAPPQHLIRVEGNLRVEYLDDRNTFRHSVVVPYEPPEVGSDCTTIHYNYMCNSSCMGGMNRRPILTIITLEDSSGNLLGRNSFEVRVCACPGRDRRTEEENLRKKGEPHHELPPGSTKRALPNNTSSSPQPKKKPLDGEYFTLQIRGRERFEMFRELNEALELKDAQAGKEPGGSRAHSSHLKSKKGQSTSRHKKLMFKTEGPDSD

Turning to `Oc1ccccc1C=NCc1ccccc1`, the compound was called inactive in assay [1], in assay [2], in assay [3], in assay [4], in assay [5] and in assay [6]. In addition, the outcome in assay [7] was inactive.

On to `COC(=O)[C@H]1[C@H]2C[C@@H]3c4[nH]c5cc(OC)ccc5c4CCN3C[C@H]2C[C@@H](OC(=O)/C=C/c2cc(OC)c(OC)c(OC)c2)[C@@H]1OC`, for which the outcome in assay [1], in assay [2], in assay [3], in assay [4], in assay [5] and in assay [6] was inactive. For the same compound, the outcome in assay [7] was inactive.

Consider `NC(N)=NC(=O)Cc1c(Cl)cccc1Cl`, for which the result in assay [1], in assay [2], in assay [3], in assay [4], in assay [5] and in assay [6] was inactive. Besides, the result in assay [7] was inactive.

With `CC1(C)S[C@@H]2[C@H](NC(=O)C(C(=O)O)c3ccsc3)C(=O)N2[C@H]1C(=O)O` (stereo not given in full), the compound was classed as inactive in assay [1], in assay [2], in assay [3], in assay [4], in assay [5] and in assay [6].

As for `O=C(O)Cc1cccc(-c2cc(CCCCCCc3ccc(O[C@H]4O[C@H](CO)[C@@H](O)[C@H](O)[C@@H]4O)c(-c4cccc(CC(=O)O)c4)c3)ccc2O[C@H]2O[C@H](CO)[C@@H](O)[C@H](O)[C@@H]2O)c1`, the compound was classed as inactive in assay [1], in assay [2], in assay [3], in assay [4], in assay [5] and in assay [6].

As for `O=C(CCCN1CCN(c2ccc(F)cc2)CC1)NC1c2ccccc2CSc2ccccc21` (stereo not given), the compound was called inactive in assay [1], in assay [2], in assay [3], in assay [4], in assay [5] and in assay [6].

With `CC1=C(O)C(=O)OC1C` (stereo not given), the call in assay [1], in assay [2], in assay [3], in assay [4], in assay [5] and in assay [6] was inactive.

Take `CC(C)OCC1CO1` (stereo not given): the compound was classed as inactive in assay [1], in assay [2], in assay [3], in assay [4] and in assay [5].

In the case of `CCCCCC1Nc2cc(C(F)(F)F)c(S(N)(=O)=O)cc2S(=O)(=O)N1` (stereo not given), the compound was called inactive in assay [1], in assay [2], in assay [3], in assay [4], in assay [5] and in assay [6].

Broadly, the AC50 is the concentration giving half of the maximal activity seen. On to `Cc1cc(N)c2cc(NC(=O)Nc3ccc4nc(C)cc(N)c4c3)ccc2n1`, for which the outcome in assay [1], in assay [2], in assay [3], in assay [5], in assay [6] and in assay [7] was inactive. Besides, the concentration at half-maximal activity (AC50) in assay [4] is 29.7 µM (active).

In the case of `CC[N+]1(CC)CCC(=C(c2ccccc2)c2ccccc2)C1C` (stereo not given), the call in assay [1], in assay [2], in assay [3], in assay [4], in assay [5] and in assay [6] was inactive.

For `O=P(O)(O)C(Sc1ccc(Cl)cc1)P(=O)(O)O`, the result in assay [1], in assay [2], in assay [3], in assay [4], in assay [5] and in assay [6] was inactive.

Consider `O=C1OC(=O)c2cc([N+](=O)[O-])ccc21`, for which the compound was classed as inactive in assay [1], in assay [2], in assay [3], in assay [4] and in assay [5].

`NC(=S)NS(=O)(=O)c1ccc(N)cc1`: the result in assay [1], in assay [2], in assay [3], in assay [4], in assay [5] and in assay [6] was inactive.

Consider `O=C(O)c1ccc(OCCCOc2ccc(C(=O)O)cc2)cc1`, for which the compound was classed as inactive in assay [1], in assay [2], in assay [3], in assay [4], in assay [5] and in assay [6]. For the same compound, the result in assay [7] was inactive.

On to `Cc1cc(CC(=O)O)c(C)n1-c1ccc(Cl)cc1`, for which the call in assay [1], in assay [2], in assay [3], in assay [4], in assay [5] and in assay [6] was inactive. Besides, the result in assay [7] was inactive.

For `O=C1c2ccccc2Cc2ccccc21`, the compound was classed as inactive in assay [1], in assay [2], in assay [3], in assay [4], in assay [5] and in assay [6]. Also, the outcome in assay [7] was inactive.

For the compound `CN1CCN(CCC=C2c3ccccc3Sc3ccc(S(=O)(=O)N(C)C)cc32)CC1`, the call in assay [1], in assay [2], in assay [3], in assay [5] and in assay [6] was inactive. Further, the concentration at half-maximal activity (AC50) in assay [4] is 34.9 µM (active); in assay [7], 43.7 µM (active).

For `CCc1c2c(nc3ccc(OC(=O)N4CCC(N5CCCCC5)CC4)cc13)-c1cc3c(c(=O)n1C2)COC(=O)[C@]3(O)CC`, the compound was called inactive in assay [1], in assay [3], in assay [4] and in assay [6]. Also, the concentration at half-maximal activity (AC50) is 5.56 µM (active) in assay [2], 7.41 µM (active) in assay [5] and 11.3 µM (active) in assay [7].

`O=c1[nH]cnc2[nH]cc(CN3CCCCC3)c12`: the compound was called inactive in assay [1], in assay [2], in assay [3], in assay [4], in assay [5] and in assay [6].

As for `CC(C(=O)O)c1ccc(C(=O)c2ccccc2)s1` (stereo not given), the result in assay [1], in assay [2], in assay [3], in assay [4], in assay [5] and in assay [6] was inactive. For the same compound, in assay [7], the result was inactive.

Consider `CCOC(=O)[C@H](CCc1ccccc1)N[C@@H](C)C(=O)N1CCC[C@H]1C(=O)O`, for which the outcome in assay [1], in assay [2], in assay [3], in assay [4], in assay [5] and in assay [6] was inactive.

For `CC(C)(C)c1cc(CO)cc(C(C)(C)C)c1O`, the outcome in assay [1], in assay [2], in assay [3], in assay [4], in assay [5] and in assay [6] was inactive.

Regarding `C=CCN1C[C@H](C(=O)N(CCCN(C)C)C(=O)NCC)C[C@@H]2c3cccc4[nH]cc(c34)C[C@H]21`, the result in assay [1], in assay [2], in assay [3], in assay [4], in assay [5] and in assay [6] was inactive. Also, the outcome in assay [7] was inactive.

With `CC(C)(COP(=O)(O)OP(=O)(O)OC[C@H]1O[C@@H](n2cnc3c(N)ncnc32)[C@H](O)[C@@H]1OP(=O)(O)O)C(O)C(=O)NCCC(=O)NCCS` (stereo not given in full), the result in assay [1], in assay [2], in assay [3], in assay [4], in assay [5] and in assay [6] was inactive.

On to `CC(C)N1CCN(c2ccc(OC[C@H]3CO[C@](Cn4cncn4)(c4ccc(Cl)cc4Cl)O3)cc2)CC1`, for which the result in assay [1], in assay [2], in assay [3], in assay [5], in assay [6] and in assay [7] was inactive. Also, the AC50 in assay [4] was 10.3 µM (active).

As to `c1ccncc1`, the outcome in assay [1], in assay [2], in assay [3], in assay [4], in assay [5] and in assay [6] was inactive. In assay [7], the result was inactive.

With `O=C(O)COc1ccc(C(=O)c2cccs2)c(Cl)c1Cl`, the result in assay [1], in assay [2], in assay [3], in assay [4], in assay [5] and in assay [6] was inactive. In assay [7], the outcome was inactive.
